High-throughput results: PubChem, National Center for Advancing Translational Sciences (NCATS)
In the library only some 7.1% were active in any assay of this set; here they are far more common.
S2 tox = cell viability loss in ATXN counter-screen; S2 cells (HEK-293 line with an ATXN2-luciferase reporter) viability, CellTiter-Fluor protease fluorescence, 24 h; Potency, µM (series often up to 56.7 µM), most hits filed as cytotoxic; 400,000 compounds, 0.49% hits; AID 651635; note: nearly all actives have a fitted effect of over 40% in size
MCF10A rerep = induces DNA re-replication in MCF 10a normal breast cells. AID 624296. 350,000 compounds, 2.9% hits. MCF 10A DNA re-replication, Hoechst nuclear intensity, 48 h. Potency, µM (highest dose often 46.1 µM), usual class: activators; note: nearly all actives have a fitted effect of over 50% in size
ATXN2 expr inh = inhibitors of ATXN2 expression | AID 1745845 | HEK-293 ATXN2-luciferase reporter, luminescence, 24 h | Potency, µM (titrated, usually from 57 µM), most hits filed as inhibitors | 360,000 compounds, 0.72% hits; note: nearly all actives have a fitted effect of over 55% in size
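ATXN2-luciferase reporter cells (luciferase flanked by upstream and downstream ATXN2 gene portions) were treated 24 h at 37 °C with compounds at up to 57 uM. SteadyGlo luminescence gave expression; GF-AFC fluorescence gave viability.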
SW480 rereplic = inducers of DNA re-replication in SW480 colon cancer cells; Potency, µM (titrated, usually from 46.1 µM), hits mostly activators; SW480 DNA re-replication, Hoechst DNA content imaging, 48 h; 340,000 compounds, 1.8% hits; note: nearly all actives have a fitted effect of over 55% in size
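Compounds, transferred as 23 nL by pin tool, were incubated with cells for 48 hr; DNA content per nucleus was then quantified by Hoechst staining and fluorescence plate imaging.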
IL1B secr inh = blocks inflammasome-driven IL-1 beta release | THP-1 LPS/ATP IL-1B secretion, AlphaLISA, 16 h; hits give low values | activity change, % at 57.5 µM | 360,000 compounds, 4.7% hits | AID 743279; in the data active = activity change below about -50%; inconclusive = mostly about -30% to -49%
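Secreted IL-1B measured by AlphaLISA bead assay after 16 h compound exposure of THP-1 cells; compounds (final up to 57.5 uM) added 1 h before LPS (250 ng/mL) and ATP (1.25 mM) stimulation; lower signal means less secretion.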
PINK1 expr mod = modulators of PINK1 expression. Potency, µM (titrated, usually from 76.6 µM), actives largely listed as activators. AID 624263. PINK1 immunofluorescence, high-content cytometry, 24 h. 410,000 compounds, 0.2% hits; active = well fitted activation curve with a large enough effect; inconclusive = small, poorly fitted or top-dose-only effect; cell line not stated here; note: nearly all actives have a fitted effect of over 65% in size
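Readout is PINK1 immunofluorescence, quantified alongside mitochondrial, cell and nuclear markers by laser-scanning microplate cytometry. Cells from a stable line were exposed to compound titrations (5 concentrations) for 24 hours, with CCCP controls.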
Large screens that a line does not name were inactive. Unless noted, calls come from the whole dose curve; as a rule, active = well fitted curve in the direction sought with a large enough effect; inconclusive = small, poorly fitted or top-dose-only effect, or another doubt; inactive = no such curve, though single readings can be large; an effect the other way counts as inactive or inconclusive.

O=C(O)CSc1nc(-c2ccccc2)nc2c1oc1ccccc12	none
N=c1n(Cc2ccccc2)c2ccccc2n1Cc1ccccc1	MCF10A rerep inconclusive, ATXN2 expr inh inconclusive, SW480 rereplic 23.1µM (no result: IL1B secr inh)
CCCOc1ccc(OCCCCNC(C)CC)cc1 (stereo unspecified)	none
COc1ccc(-n2c(C)cc(C(=O)CSc3ccc(NC(C)=O)cc3)c2C)cc1	MCF10A rerep 16.4µM
O=C(CC(O)(CC(=O)OCc1ccccc1)C(=O)OCc1ccccc1)OCc1ccccc1	MCF10A rerep 18µM, IL1B secr inh -55
COc1ccc(CCC(=O)OCC(=O)NC2CCCC2)cc1OC	none (no result: MCF10A rerep, ATXN2 expr inh, SW480 rereplic)
NC(=O)NC(=O)CN1C(=O)NC(c2ccccc2)(c2ccccc2)C1=O	none
Cc1cccc(N2CCN(C(=O)c3cc4c(=O)[nH]c5ccc(C)cc5c4s3)CC2C)c1 (stereo unspecified)	none (no result: MCF10A rerep, SW480 rereplic, IL1B secr inh)
O=C(C1=C[C@@H](C2CCCCC2)C[C@@H](OCc2ccc(CO)cc2)O1)N1CCN(Cc2ccccc2)CC1	MCF10A rerep inconclusive, ATXN2 expr inh inconclusive, IL1B secr inh -59 (no result: S2 tox)
CN(C)c1ccc(-n2cccc2/C=C/[N+](=O)[O-])cc1	S2 tox 30µM, MCF10A rerep inconclusive, ATXN2 expr inh inconclusive, IL1B secr inh -101
CCC(=O)NC(c1cccs1)c1ccc2cccnc2c1O (stereo unspecified)	S2 tox inconclusive, SW480 rereplic inconclusive (no result: ATXN2 expr inh)
Cc1ccc(CSC2=Nc3ccccc3C3=NC(CCC(=O)NCc4cccs4)C(=O)N23)c(C)c1 (stereo unspecified)	none (no result: S2 tox, MCF10A rerep, ATXN2 expr inh, SW480 rereplic, IL1B secr inh)
COc1ccc(NC(=O)c2ccc(-n3nc(C)cc3C)cc2)cc1OC	IL1B secr inh -51.1
Cc1ccc(CNC(=O)CCc2c(C)c3cc4c(C)coc4cc3oc2=O)cc1	none (no result: MCF10A rerep, SW480 rereplic, IL1B secr inh)
CSc1nc(C(=O)N2CCOc3ccc(CN4CCN(Cc5ccccn5)CC4)cc3C2)cs1	none (no result: MCF10A rerep, ATXN2 expr inh, SW480 rereplic, IL1B secr inh)
c1ccc(N2CCN(Cc3ccc4c(c3)OCO4)CC2)nc1	none
CN(C)c1ccc(/C=C/c2nc3ccccc3s2)cc1Cl	none (no result: S2 tox, MCF10A rerep, ATXN2 expr inh, SW480 rereplic, IL1B secr inh)
CC(C)(C)OC(=O)NCCc1nnc(SCc2ccccc2Cl)o1	none
Cc1noc(-c2ccc(N(C)Cc3ccccc3)c([N+](=O)[O-])c2)n1	none (no result: MCF10A rerep, SW480 rereplic, IL1B secr inh)
CN1\C(=C/C=C/C=C/C=[N+](C)C)C(C)(C)c2ccccc21	S2 tox 18µM, MCF10A rerep inconclusive, PINK1 expr mod inconclusive (no result: ATXN2 expr inh)
COc1ccc(CC(=O)NCC(c2ccc(OC)cc2)N(C)C)cc1 (stereo unspecified)	MCF10A rerep 3.3µM, SW480 rereplic inconclusive
CCOC(=O)CCCCC(=O)c1[nH]c(=O)[nH]c1Cn1cnc2ccccc21	IL1B secr inh -54
Cc1cc(C)n2nc(C)c(-c3ccc(Cl)cc3)c2n1	S2 tox inconclusive
CCC(=O)NC(C)c1cc(Cl)c2cccnc2c1O (stereo unspecified)	S2 tox inconclusive, MCF10A rerep inconclusive, ATXN2 expr inh 8.9µM, SW480 rereplic inconclusive (no result: IL1B secr inh)
COC(=O)c1sc(-c2ccc(C(C)(C)C)cc2)cc1NC(=O)c1ccccc1C(=O)O	S2 tox inconclusive, MCF10A rerep inconclusive
N#Cc1nc(N2CCCCC2)nc(N2CCOCC2)n1	ATXN2 expr inh inconclusive, IL1B secr inh -55.3
CCC(=O)N1CCc2cc(CNC(=O)Cc3ccc(F)cc3)ccc21	none (no result: S2 tox, MCF10A rerep, ATXN2 expr inh, SW480 rereplic, IL1B secr inh)
COc1ccc(-c2nc3ccc(C)cn3c2NCc2ccccc2)cc1SC1CCCCC1	S2 tox 16µM, MCF10A rerep 18µM
COc1ccccc1OCCCN1CCC(C(O)(c2ccccc2)c2ccccc2)CC1	S2 tox inconclusive, ATXN2 expr inh inconclusive, IL1B secr inh -54 (no result: MCF10A rerep, SW480 rereplic)
O=C1C(C2=NC(C(=O)O)C3C(=O)N(c4ccccc4)C(=O)C23)=C(O)c2ccccc21 (stereo unspecified)	none
CC(C)(C)c1cc(NC(=O)Nc2ccc(Cl)cc2Cl)no1	MCF10A rerep 18µM, PINK1 expr mod inconclusive
C=CCc1ccccc1OCc1nc2ccc(C)cc2[nH]1	S2 tox inconclusive, ATXN2 expr inh inconclusive, PINK1 expr mod 40µM (no result: MCF10A rerep, SW480 rereplic, IL1B secr inh)
O=C1COc2ccc(-c3cc(-c4ccc(F)cc4)c4c(n3)-c3ccccc3OC4)cc2N1	none (no result: MCF10A rerep, SW480 rereplic, IL1B secr inh)
COc1ccc2[nH]cc(CCN=C(NC(=O)c3ccccc3F)Nc3nc(C)cc(C)n3)c2c1	none (no result: MCF10A rerep, SW480 rereplic, IL1B secr inh)
CC1CCN(CCCCOc2ccc(C(C)(C)C)cc2)CC1	SW480 rereplic inconclusive, IL1B secr inh inconclusive
